The structures appear in SMILES notation. Screen size: about 69,000 compounds; about 8,600 (12%) showed an effect of 50% or more. Shown is part of a subset that was picked to be rich in strong results.

In the experiment the test system is Plasmodium berghei. As to the kind of experiment: Screen against P. berghei liver stage (PbLuc), transformed with Luciferase, at 10uM. In kind it is functional, HepG2. The settings on record: tested at 10 uM.
In the case of `O=C(Nc1ccccn1)c1cncc(C2CCNCC2)n1`, the INHIBITION was -35.5%.
As for `O=C(NCCCO)Nc1cnc2cc(Cl)ccc2c1O`, the INHIBITION is given as 54.4%.
As for `COc1ccc(CNC(=O)NCCc2csc(C)n2)cn1`, the INHIBITION was 36.1%.
The result for `O[C@H]1Cc2ccccc2[C@H]1n1ccnc1-c1cc2n(n1)CCNC2` reads 67.6%; that for `CC(C)NC(=O)c1ccc2c(c1)C1(CCN(C(C)C)CC1)C(=O)N2`, -25.1%; that for `CN(C)C(=O)N1C[C@H]2CC[C@@H](C1)N(Cc1nnc(-c3ccco3)o1)C2`, 11.6%.
On to `Cn1nc(C(=O)NCc2ccccc2C(F)(F)F)c2c1CCS(=O)(=O)C2`, for which the INHIBITION is 45.8%.
Then `Cc1ccc(CN(CCN(C)C)Cc2ccnn2C2CCCCO2)o1` (stereo not drawn), with 15.5%; and `Cc1nc(CN2CCCN(C(=O)COCC3CC3)CC2)cs1`, with 43.2%; and `CCOc1cccc(C(=O)NCCC(=O)NCc2ccncc2)c1`, with -5.78%.
On to `c1cncc(C2CC3(CCN(c4cnccn4)CC3)c3ccccc32)c1` (stereo not drawn), for which the INHIBITION turned out to be 54.1%.
With `Cc1nc(C)n(C2CCCN(C(=O)c3csc(C)n3)C2)n1` (stereo not drawn), the INHIBITION was found to be 14.4%.
As for `Cc1cc(C)n(CC(C)Nc2nc(C)nc3c2CCNC3)n1` (stereo not drawn), the INHIBITION stood at -9.18%.
Consider `CCS(=O)(=O)CCNc1nc(C2CCCC2)nc2c1cnn2C`, for which the INHIBITION was found to be 1.93%.
As to `Cc1nc(CN(Cc2ccc3c(c2)OCCO3)C2CCCC2)no1`, the INHIBITION was -31.8%.
Then `CC(=O)NC1CCCN(C(=O)NCc2ccc(-n3cccn3)cc2)C1` (stereo not drawn), with 0.914%.
Regarding `COc1ccc(-n2ccc(C(=O)N(CCN(C)C)C(C)C)n2)cc1`, the INHIBITION is on record as 18.2%.
Then `CCn1cc(CN2CCN(CC(O)c3cc(C)ccc3C)CC2)c(C)n1` (stereo not drawn), with 43.6%.
On to `Cc1c(CN2CCCC(C(=O)c3ccccc3)C2)cc(C#N)n1C` (stereo not drawn), for which the INHIBITION is on record as 7.97%.
Regarding `COCCN1C[C@@H]2CN(c3ncccn3)C[C@@H]2C1=O`, the INHIBITION is recorded as -14.6%.
Regarding `Cc1ccc(C(=O)N2C[C@@H](OCc3cccnc3)[C@H]3OCCC[C@@H]32)o1`, the INHIBITION was found to be 35.4%.
The result for `Cc1ccc(CN2CCc3[nH]nc(C(=O)N(C)C)c3C2)o1` reads 6.27%; that for `O=S1(=O)CCC(CNS(=O)(=O)N2CCc3ccccc3C2)C1` (stereo not drawn), 52.2%.
As to `CCc1n[nH]c(C2CN(Cc3nnc(C4CCC4)o3)CCO2)n1` (stereo not drawn), the INHIBITION is listed as 9.14%.
As to `COC[C@@]12CCO[C@@H]1CCN(Cc1sccc1C)C2`, the INHIBITION is 34%.
`CC(C)(C)NC(=O)CNc1ncccn1`: the INHIBITION was -1.85%.
As for `CN1CC(=O)N(c2ccccc2)CC12CCN(C(=O)c1cccs1)C2` (stereo not drawn), the INHIBITION is listed as 17.1%.
In the case of `O=C(CCn1ncc2ccccc21)N1CCCC(Cc2cccnc2)C1` (stereo not drawn), the INHIBITION is given as 53%.
For the molecule `O=C(Nc1cccc(CNCc2csc(Br)c2)c1)C1CC1`, the INHIBITION was 70.7%.
For `COCCn1cncc1CN1CCCC(C(=O)Cc2ccccc2)C1` (stereo not drawn), the INHIBITION turned out to be 20.5%.
Then `O=C(Nc1cccc(CN2CCOC2=O)c1)N1CCCC1`, with 53.8%.
For `Cc1nc(CNC(=O)c2cc(COc3ccccc3)[nH]n2)n[nH]1`, the INHIBITION is on record as 15.7%.
`COc1ccc2c(c1)OCC(Cc1ccc(CN)cn1)C2` (stereo not drawn): the INHIBITION is -45.5%.
In the case of `Cc1csc(C2(NCc3ccc(OCC(F)F)cc3)CCCC2)n1`, the INHIBITION is given as 14.5%.
Then `CC(C)Nc1cccc(CNC(=O)N2CCC[C@@H]2CO)c1`, with 52.2%; and `c1ccc2c(c1)CC(CNCc1ccncc1)(N1CCCCC1)C2`, with 12.3%; and `CN(C)[C@@H]1CO[C@H](CNC(=O)c2cccs2)[C@H]1O`, with 44.1%.
As to `CNc1cccc(C2CCCN(C(=O)c3cncs3)C2)n1` (stereo not drawn), the INHIBITION was 5.56%.
`COCCCN1C(=O)CC[C@H]2CN(Cc3ccc4occc4c3)CC[C@H]21`: the INHIBITION is 16.1%.
The result for `O=C([C@H]1COC[C@H]2CN(c3ncc(F)cn3)C[C@H]21)N1CCOCC1` reads -0.554%; that for `Cn1cc(C(=O)NCC2CCN(C(=O)NC3CC3)CC2)cn1`, -16%; that for `Cc1noc(C(C)C)c1C(=O)NS(=O)(=O)c1ccc2c(c1)OCCCO2`, 7.9%.
`CC(C)(C)n1ncc2c1CCCC2NCc1ccc2c(c1)OCCO2` (stereo not drawn): the INHIBITION was found to be 93.1%.
With `CC1(C)CC(N(Cc2ccccc2)Cc2cccnc2)CC(C)(C)N1`, the INHIBITION is reported as 65.4%.
As to `O=C(Cc1ccccc1)N1Cc2nccn2CC(CN2CCCC2)C1` (stereo not drawn), the INHIBITION was determined as 11.3%.
With `CCc1c(O)nc2nc(N3CCCC3)nn2c1C`, the INHIBITION worked out at 44.1%.
On to `CCc1n[nH]c(C2CN(C(=O)c3cnn(CC)c3)CCO2)n1` (stereo not drawn), for which the INHIBITION worked out at -8.11%.
As to `CCc1n[nH]c(=O)c(C(=O)N2CCSC(C)(C)C2)c1CC`, the INHIBITION was found to be 18.7%.
On to `O=C(C1CCCCC1)N1CCCC([C@@H]2C[C@H](C(F)F)n3ncnc3N2)C1` (stereo partly drawn), for which the INHIBITION turned out to be 25.26%.
Then `O=C(COCC1CCCO1)N1CCCN(Cc2ccccc2F)CC1` (stereo not drawn), with 53%; and `CS(=O)(=O)Cc1nc(CN2CCCc3sccc3C2)cs1`, with 36.2%.
For `COc1ccc(CN2C[C@@H]3COC[C@@H](CC(=O)N4CCCC4)[C@@H]3C2)cc1`, the INHIBITION was found to be -26.5%.
For `COc1ccc(COCC(O)CN2CCC(c3ccn[nH]3)CC2)cc1` (stereo not drawn), the INHIBITION turned out to be 44.1%.
As for `CC(C)(C)C(=O)N1CCCC(c2ncncc2-c2ccncc2)C1` (stereo not drawn), the INHIBITION was 49.6%.
On to `CC(C)c1nc(C2CCCN(C(=O)Cn3ccccc3=O)C2)no1` (stereo not drawn), for which the INHIBITION was found to be -7.31%.
On to `Cc1nn(C)c(N2CCCN(C)CC2)c1CNC(=O)C(C)(C)C`, for which the INHIBITION is -49.5%.
As for `Cc1csc([C@@H]2C[C@@H]3CCN(C(=O)c4cc(C)on4)C[C@H]3O2)n1`, the INHIBITION was 5.53%.
For the molecule `Cc1ccc(CS(=O)(=O)N2CC[C@H]3[C@H]2CC(=O)N3C)cc1`, the INHIBITION is 15.4%.
Then `COc1ncccc1CNc1snc(Cl)c1C#N`, with 54.3%.
For the molecule `Cn1cncc1CN1CCOC(Cc2ccccc2)C1` (stereo not drawn), the INHIBITION is given as -54.1%.
Regarding `CS(=O)(=O)N1CC2(CCN(C3CCCCC3)C2)Cc2ccccc21` (stereo not drawn), the INHIBITION stood at 40.8%.
For `Cc1cc(CN(C)C(=O)NCc2ccccn2)no1`, the INHIBITION is -22.8%.
Then `Cn1c(=O)c2cc(C(=O)NCCc3ccccc3)ccc2n(C)c1=O`, with -0.371%; and `CCc1ccc2c(c1)C(CCNC(=O)Cc1ccc(F)cc1)C(=O)N2` (stereo not drawn), with 53.6%.
In the case of `Cc1nc(C)n(CC2CCCN(c3ncnc4[nH]ccc34)C2)n1` (stereo not drawn), the INHIBITION worked out at 5.13%.
As to `CCN(CC)C(=O)CCNC(=O)N(C)Cc1ccc(SC)c(OC)c1`, the INHIBITION is listed as 8.97%.
As to `CC(C)c1ccc(OCC(=O)N(C)C)cc1`, the INHIBITION is listed as -11.2%.
For the molecule `Cc1cc(NC(=O)N2CCN(c3cccs3)CC2)ccc1C(N)=O`, the INHIBITION is listed as 41%.

(Values after ChEMBL document CHEMBL4513216, “Probing the Open Global Health Chemical Diversity Library for Multistage-Active Starting Points for Next-Generation Antimalarials” (ACS Infect Dis, 2020).)
